Source: PubChem BioAssay AID652062 (Broad Institute, 2013)
Screen size: about 1,400 compounds; about 1,100 (79%) were called active.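 How the source made its calls: active means fitted half-maximal concentration of a falling signal no higher than twice the top valid dose in every test run; inconclusive means runs disagree, or flat partial inhibition, or poor fit; inactive means every run inactive: flat, wrong direction, or potency beyond limit.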 The set was probably picked from earlier hits. Only a sample is shown. Potency and affinity values are given separately.

assay: inhibitors of clade B AD8 Env fusion, dose response, cell-based, cherry-pick (AID 652062); conditions: HeLa-AD8 Env / CEM-CCR5 cell fusion, luciferase; at 35 µM (top of the series) unless noted

In order of rising activity change, negative = inhibition:
1. CC(C)CC#Cc1ccc2c(c1)O[C@@H](CN(C)C(=O)C1CCCCC1)[C@H](C)CN([C@@H](C)CO)S2(=O)=O  -88.1%
2. CC(C)(C)c1ccc(-n2ncc3c2CCCC3NC(=O)CN2CCCC2=O)cc1 (configuration not stated)  -53.4%
3. CCCNC(=O)C[C@@H]1C[C@@H]2c3cc(NC(=O)Cc4ccncc4)ccc3O[C@@H]2[C@H](CO)O1  -27.5%
4. C[C@@H]1CN([C@H](C)CO)C(=O)c2cc(C#Cc3ccncc3)cnc2O[C@@H]1CN(C)S(=O)(=O)c1ccccc1F  -27%
5. COc1cc(OC)cc(C(=O)N[C@H](C(=O)NCCc2c[nH]c3ccccc23)C(C)C)c1  -23.6%
6. CO[C@@H]1CN(C)C(=O)c2cc(NC(=O)Nc3ccc(Cl)cc3)ccc2OC[C@H](C)N(C)C[C@H]1C  -19.7%
7. C[C@H]1CN([C@@H](C)CO)S(=O)(=O)c2ccc(-c3cccc(F)c3)cc2O[C@H]1CN(C)S(=O)(=O)c1ccccc1  -18.9%
8. CCCNC(=O)C[C@H]1C[C@H]2c3cc(NC(=O)Cc4ccncc4)ccc3O[C@H]2[C@H](CO)O1  -15.2%
9. CCOc1ccc2c(c1)-c1c(ssc1=S)C(C)(C)N2C(=O)c1ccco1  -10.3%
10. Cn1cc(S(=O)(=O)N2CCOCC2)cc1C(=O)Nc1cccc(Cl)c1  -9.96%
11. Cc1cc(C(C)(C)C)oc1C(=O)N(CC(=O)NC1CCCC1)Cc1ccc(Cl)cc1  -9.64%
12. O=C(Nc1cc(Cl)cc(Cl)c1)C(c1ccccc1)N1CCCCC1 (configuration not stated)  -7.46%
13. Cc1ccccc1S(=O)(=O)NC(=O)C1(C)CCN1C(=O)CCc1ccc(Cl)cc1Cl (configuration not stated)  -6.19%
14. CCOC(=O)C(C)Oc1cccc2c(=O)n(CC(=O)NCCc3ccc(OC)c(OC)c3)ccc12 (configuration not stated)  3.5%
15. O=C(CNC(=O)c1cccc(-n2cccc2)c1)Nc1ccccc1Br  4.51%
16. COc1ccc(-c2nn(C)c(=O)c3ccccc23)cc1NC(=O)Cn1nc(C)c2ccccc2c1=O  6.7%
17. N#Cc1ccc(CSc2nnc(COc3ccccc3)n2-c2ccccc2)cc1  7.17%
18. C[C@H]1CN([C@@H](C)CO)C(=O)c2cc(NS(=O)(=O)c3ccc(F)cc3)ccc2O[C@H]1CN(C)S(=O)(=O)c1ccc(F)cc1  7.89%
19. O=C(CCNC(=O)c1ccc(Br)cc1)NNC(=O)COc1ccccc1F  9.15%
20. Nc1nonc1C(=O)NCCNCc1c(OCc2ccccc2F)ccc2ccccc12  10.1%
21. C[C@H]1CN([C@@H](C)CO)C(=O)Cc2cc(N(C)C)ccc2O[C@H]1CN(C)Cc1ccc(Cl)c(Cl)c1  15.3%
22. c1ccc(CSc2nnc([C@@H]3CCCN3)o2)cc1  25%
23. C[C@H]1CN([C@@H](C)CO)C(=O)c2ccccc2-c2ccccc2CO[C@H]1CN(C)S(=O)(=O)c1ccccc1C#N  30.6%
24. O=C(NCC[C@@H]1CC[C@@H](NS(=O)(=O)c2ccccc2F)[C@@H](CO)O1)c1ccc(F)cc1  36%
25. C[C@H]1CN([C@@H](C)CO)C(=O)c2cc(NS(C)(=O)=O)ccc2O[C@@H]1CN(C)Cc1ccc(Cl)c(Cl)c1  37.5%
26. Cc1ccccc1-n1c(=O)c2ccccc2n2cnnc12  40.3%
27. CCCNC(=O)C[C@@H]1C[C@@H]2c3cc(NC(=O)CN(C)C)ccc3O[C@@H]2[C@H](CO)O1  48.2%
28. CCN1CCN(S(=O)(=O)c2ccc(Cl)c(C(=O)Nc3ccccc3N3CCCC3)c2)CC1  48.8%
29. CNC[C@H]1Oc2c(NC(=O)Nc3ccc(C(F)(F)F)cc3)cccc2C(=O)N([C@@H](C)CO)C[C@H]1C  50.6%
30. CCN(CC)CCN(C(=O)c1cc(Cl)sc1Cl)c1nc2cc3c(cc2s1)OCO3  54.2%
31. CCOC(=O)C1CCN(C(=O)c2ccc3c(c2)C(=O)N(c2ccccc2C)C3=O)CC1  68.2%
32. Cc1nc2sc(C(c3ccco3)N3CCC(Cc4ccccc4)CC3)c(O)n2n1 (configuration not stated)  111%
33. S=c1nc[nH]c2c1[nH]c1ccc(Cl)cc12  149%

In order of rising activity change, negative = inhibition:
1. CCCNC(=O)C[C@H]1C[C@H]2c3cc(NC(=O)CN(C)C)ccc3O[C@H]2[C@H](CO)O1  -19.9% [at 16 µM]
2. C[C@H](CO)N1C[C@H](C)[C@H](CN(C)S(=O)(=O)c2ccc(C#N)cc2)Oc2ncc(/C=C/c3ccccc3)cc2C1=O  16.9% [at 16 µM]
3. C[C@H](CO)N1C[C@H](C)[C@H](CN(C)Cc2ccccc2)Oc2c(NC(=O)Nc3ccc4c(c3)OCO4)cccc2C1=O  19.6% [at 16 µM]
4. C[C@@H]1CN([C@@H](C)CO)C(=O)c2cccc(NS(=O)(=O)c3ccc(F)cc3)c2O[C@@H]1CN(C)Cc1ccc(-c2ccccc2)cc1  44.3% [at 16 µM]
